Results filed as inconclusive are left out. The source made the active and inactive calls.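 How the source made its calls, unless noted: active means viability loss from added drug above about 55%, and viability with drug at most 40%, in both replicates (limit read from the data, passing the limit was not always enough); inconclusive means both conditions met in only one replicate; inactive means neither replicate meets both conditions.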

A short description of assay [1]: reduced viability of SK-BR-3 breast cancer cells – cell-based, 24 h, human, pilot screen (AID 572;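 active means viability at or below 10% of carrier control in both of two separate runs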;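 further: compound exposure lasted between 18 and 24 h rather than exactly 24 h; 100% = carrier-treated control wells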). The conditions noted are these: SK-BR-3 viability, CellTiter-Glo luminescence, at 10 µM, stronger effect = lower value. (In ATP-based viability assays light output follows the ATP content of the culture.)
A short description of assay [2]: HUVEC growth inhibition – cell-based, human, primary screen (AID 575;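 active means viability at or below 30% in both replicate assays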;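 further: 100% = median of untreated cell wells with 0.1% DMSO on each plate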). The conditions noted are these: HUVEC proliferation, CellTiter-Glo luminescence, 72 h; at 10 µM; stronger effect = lower value.
The nature of assay [3]: MRP1 drug-resistance reversers in H69AR cells – cell-based, doxorubicin co-treatment, pilot screen (AID 601). The conditions noted are these: CellTiter-Glo, 72 h, at 10 µM; for differential viability (reversal): stronger effect = higher value.
Assay [4] is described as follows: yeast transport mutant growth inhibition pilot in 384-well plates, post-Golgi transport modulator project (AID 636; in the data active means inhibition above about 31%). The conditions noted are these: absorbance 615 nm, about 18 h, stronger effect = higher value.
Assay [5] is described as follows: growth suppression of yeast trafficking mutant, preliminary HTS, modulators of trafficking downstream of Golgi apparatus project, 1536-format plate, OD 615 nm (AID 637; in the data active means inhibition above about 30%). The conditions noted are these: yeast transport mutant growth, absorbance 615 nm, 18 h; stronger effect = higher value.
The nature of assay [6]: H69AR cell proliferation blockers – human, duplicate replicates, primary screen (AID 580;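 active means viability at or under a set limit in both replicates, limit being median viability minus 3 SD, cut at about 48% in these data, passing the limit was not always enough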;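 further: 100% = mean luminescence of untreated wells and 0% = no signal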). The conditions noted are these: H69AR lung tumor cells viability, ATP luminescence, 72 h; at 10 µM; stronger effect = lower value.
Assay [7] is described as follows: S. cerevisiae growth inhibition in permissive medium (OD615), pilot counter-assay for S. cerevisiae lifespan shortening project, permissive growth control (AID 705;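 active means growth inhibition above 25% in both replicates, a cutoff set 3 SD above the mean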). The conditions noted are these: OD615, 24 h, at 10 µM, stronger effect = higher value.
The nature of assay [8]: S. cerevisiae growth inhibition in restrictive medium, OD615, pilot screen, restrictive growth control, yeast lifespan reduction project (AID 706;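 active means growth inhibition above a set limit, 3 SD over mean compound inhibition, in both replicates, cut at about 43% in these data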;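 further: modified DeaD lifespan yeast strain shifted to restrictive glucose medium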). The conditions noted are these: OD615, 48 h, at 10 µM, stronger effect = higher value.
Assay [9] can be described thus: doxorubicin toxicity protection in MRP-1 cells – H69AR cells, CellTiter-Glo, duplicate, MRP-1 activator project, pilot screen (AID 807;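 active means viability increase at or above a cutoff of the median across tested compounds plus 3 SD, cut at about 8.5% in these data, passing the limit was not always enough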;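 further: compound pretreatment 18-22 h then 72 h combined with doxorubicin; 0% = doxorubicin alone and 100% = vehicle without doxorubicin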). The conditions noted are these: H69AR viability with doxorubicin, CellTiter-Glo luminescence; at 10 µM; stronger effect = higher value.
The nature of assay [10]: viability of HCT116 without oncogenic beta-catenin – human colon tumor cells, pilot screen (AID 823;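 active means cell viability at or below a set limit in both duplicate runs, the limit being the all-compound median minus 4 SD, cut at about 23% in these data, passing the limit was not always enough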;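 further: 0% = wells killed by 20 µM Hyamine and 100% = untreated DMSO cell wells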). The conditions noted are these: HCT116 beta-catenin knockout viability, CellTiter-Glo, 60 h; at 10 µM; stronger effect = lower value.
The nature of assay [11]: viability of PTEN-null HCT116 cells – cell-based, HCT116 clonal line, CellTiter-Glo, pilot screen (AID 824;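 active means viability at or below 27.92% in each of two runs, the all-compound median minus 4 SD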;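 further: 0% = 20 µM Hyamine control and 100% = vehicle cell control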). The conditions noted are these: HCT116 PTEN-deleted viability, 60 h, at 10 µM, stronger effect = lower value.
The nature of assay [12]: RAM pathway blockade in budding yeast – dse1pr::URA3 reporter, 5-FOA selection, pilot screen (AID 869;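 active means inhibition over a set limit, the all-compound mean plus 3 SD, in both replicate runs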;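 further: 0% = DMSO wells with no growth and 100% = 10 µM 1-NA-PP1 with full growth; RAM network block rescues cells from 5-FOA so hits raise OD615 growth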). The conditions noted are these: S. cerevisiae dse1pr::URA3 5-FOA growth, OD615, 2 d; at 10 µM; stronger effect = higher value; strain carries analog-sensitive mutant Cbk1 kinase.
Setting [13] is: H69AR cells + 2 uM doxorubicin, measured here: viability with 2 uM doxorubicin, stronger effect = lower value.
Setting [14] is: H69AR cells, compound alone cytotoxicity.

Turning to `Cn1c(=O)cc(OCCCC(=O)Nc2ccc3c(c2)OCCO3)c2ccccc21`, the viability in assay [1] was 101% (inactive); in assay [2], 85.1% (inactive); in assay [3] (setting [13]) it was 70.7%; in assay [3] (setting [14]) it was 65.5%. The differential viability (reversal) in assay [3] (H69AR cells + 2 uM doxorubicin) was -5.2% (inactive). Besides, the figures for the inhibition in assay [4] and in [5] were -1.04% (inactive) and -6.39% (inactive), respectively.
Regarding `O=C(O)c1cc(O)c2c(c1)C(=O)c1cccc(O)c1C2=O`, the viability in assay [1] was 87% (inactive); in assay [6], 76.9% (inactive); in [3] (setting [13]), 91.4%; in assay [3] (setting [14]) it was 76.9%. Moreover, the differential viability (reversal) in assay [3] (H69AR cells + 2 uM doxorubicin) was -14.5% (inactive). The inhibition in [4] is -4.42% (inactive); in [5], 1.83% (inactive).
`CCCCC[C@H](O)/C=C/[C@H]1C=CC(=O)[C@@H]1C/C=C\CCCC(=O)O`: the viability was 111% (inactive) in [1], 67.4% (inactive) in [6], 57.6% in assay [3] (setting [13]) and 67.4% in assay [3] (setting [14]). In addition, the differential viability (reversal) in [3] (H69AR cells + 2 uM doxorubicin) is 9.76% (inactive). Moreover, the results for the inhibition in [4] and in assay [5] were -2.99% (inactive) and -0.5% (inactive), respectively.
Take `CCC(=O)Oc1ccc(C(CC)C(CC)c2ccc(OC(=O)CC)cc2)cc1` (centres undefined): the viability in [1] was 112% (inactive); in assay [6] it was 85.8% (inactive); in assay [3] (setting [13]), 102%; in assay [3] (setting [14]), 85.8%. Also, in assay [3] (H69AR cells + 2 uM doxorubicin), the differential viability (reversal) is -16.4% (inactive). The results for the inhibition in [4] and in assay [5] were -5.32% (inactive) and -1.33% (inactive), respectively.
`CO[C@H]1C[C@@H]2CC[C@@H](C)[C@@](O)(O2)C(=O)C(=O)N2CCCC[C@H]2C(=O)O[C@H]([C@H](C)C[C@@H]2CC[C@@H](O)[C@H](OC)C2)CC(=O)[C@H](C)C=C(C)[C@@H](O)[C@@H](OC)C(=O)[C@H](C)C[C@H](C)C=CC=CC=C1C`: the viability in assay [1] was 113% (inactive); in assay [6], 67.1% (inactive); in [3] (setting [13]), 65.7%; in assay [3] (setting [14]), 67.1%. Also, the differential viability (reversal) in [3] (H69AR cells + 2 uM doxorubicin) is 1.46% (inactive). For the same molecule, the inhibition in assay [4] was 93.6% (active); in [5], 82.2% (active).
`O=C(CNCCC1=CCCCC1)Nc1ccccc1N1CCCCC1`: the viability in assay [1] was 102% (inactive); in assay [3] (setting [13]), 66.9%; in [3] (setting [14]), 61.6%. Further, the differential viability (reversal) in [3] (H69AR cells + 2 uM doxorubicin) was -5.31% (inactive). The inhibition was -1.08% (inactive) in assay [4] and 6.51% (inactive) in [5].
Consider `CCN(CC)S(=O)(=O)c1ccc2[nH]cc(C(=O)NCCC3=CCCCC3)c(=O)c2c1`, for which the viability in [1] was 138% (inactive); in [6] it was 3.36% (active); in assay [3] (setting [13]), 44.3%; in [3] (setting [14]), 3.36%. Also, in [3] (H69AR cells + 2 uM doxorubicin), the differential viability (reversal) is -40.9% (inactive). The inhibition in assay [4] is -6.4% (inactive); in assay [5] it was -0.65% (inactive).
With `COc1ccc(-n2cc(-c3ccccc3)c3c(N4CCN(CCO)CC4)ncnc32)cc1`, the viability in [1] is 100% (inactive); in assay [6], 56.2% (inactive); in assay [3] (setting [13]), 45.7%; in assay [3] (setting [14]), 56.2%. The differential viability (reversal) in assay [3] (H69AR cells + 2 uM doxorubicin) is 10.5% (inactive). In addition, the inhibition in assay [4] was -6.13% (inactive); in assay [5], 0.48% (inactive).
As to `Cc1ccc(-c2cc(C(F)F)nc(NCC3CCCO3)n2)cc1` (centres undefined), the viability in [1] is 86% (inactive); in assay [6], 100% (inactive); in assay [3] (setting [13]), 94.2%; in assay [3] (setting [14]), 100%; in assay [10], 66.4% (inactive); in [11], 71.6% (inactive). For the same molecule, the differential viability (reversal) in assay [3] (H69AR cells + 2 uM doxorubicin) is 6.21% (inactive). In addition, the results for the inhibition in [4], in assay [5] and in [12] were 1.56% (inactive), -5.25% (inactive) and 1.38% (inactive), respectively. The results for the growth inhibition in [7] and in [8] were -12.2% (inactive) and -9% (inactive), respectively. In addition, the viability increase in [9] is 2.09% (inactive).
Turning to `C(=C\c1ccccc1)/CSc1nnc(-c2ccccn2)n1Cc1ccco1`, the viability is 84% (inactive) in assay [1], 21.4% (active) in [6], 68.2% in [3] (setting [13]) and 21.4% in assay [3] (setting [14]). Further, in [3] (H69AR cells + 2 uM doxorubicin), the differential viability (reversal) was -46.8% (inactive). The inhibition was -6.53% (inactive) in assay [4] and -0.16% (inactive) in [5].
In the case of `Cc1nnc(NCc2n[nH]c(=O)c3ccccc23)c2ccccc12`, the viability was 72% (inactive) in [1], 67.1% (inactive) in assay [6], 81.9% in assay [3] (setting [13]) and 67.1% in [3] (setting [14]). The differential viability (reversal) in assay [3] (H69AR cells + 2 uM doxorubicin) was -14.8% (inactive). The inhibition in assay [4] is -3.38% (inactive); in assay [5] it was 1.64% (inactive).
For the molecule `COC(=O)Nc1nc2ccc(Sc3ccccc3)cc2[nH]1`, the viability in assay [1] is 90% (inactive); in assay [3] (setting [13]), 25.1%; in assay [3] (setting [14]) it was 11.7%. For the same molecule, the differential viability (reversal) in assay [3] (H69AR cells + 2 uM doxorubicin) is -13.4% (inactive). Besides, the inhibition is 3.25% (inactive) in assay [4] and 25.2% (inactive) in [5].
As for `O=C(CCCN1CCC(O)(c2ccc(Cl)cc2)CC1)c1ccc(F)cc1`, the viability in [1] was 79% (inactive); in [6], 84% (inactive); in [3] (setting [13]) it was 80.9%; in [3] (setting [14]) it was 84%. In [3] (H69AR cells + 2 uM doxorubicin), the differential viability (reversal) was 3.11% (inactive). Moreover, the inhibition in [4] was 2.34% (inactive); in assay [5], -3.17% (inactive).
Consider `COC(=O)c1ccccc1NC(=O)c1ccc(-c2ccccc2F)o1`, for which the results for the viability in assay [1], in [3] (setting [13]) and in assay [3] (setting [14]) were 89% (inactive), 53.2% and 60.9%, respectively. Further, in assay [3] (H69AR cells + 2 uM doxorubicin), the differential viability (reversal) was 7.71% (inactive). The inhibition in [4] is -8.36% (inactive); in assay [5], -2.74% (inactive).
`C[C@]12CC[C@@H]3c4ccc(OC(=O)c5ccccc5)cc4CC[C@H]3[C@@H]1CC[C@@H]2O`: the viability in [1] is 78% (inactive); in [3] (setting [13]), 48%; in [3] (setting [14]), 39%. The differential viability (reversal) in assay [3] (H69AR cells + 2 uM doxorubicin) is -9.02% (inactive). Further, the inhibition in [4] is 2.73% (inactive); in assay [5], 32% (active).
`C(=C\c1ccccc1)/CN1CCN(C(c2ccccc2)c2ccccc2)CC1`: the viability is 90% (inactive) in assay [1], 71% (inactive) in assay [6], 73.7% in [3] (setting [13]) and 71% in [3] (setting [14]). Moreover, the differential viability (reversal) in [3] (H69AR cells + 2 uM doxorubicin) was -2.73% (inactive). Moreover, the inhibition in assay [4] is 1.43% (inactive); in assay [5] it was -3% (inactive).
Take `CCOC(=O)c1cc(-c2ccc(Cl)s2)nc2c1c(C)nn2C`: the viability in assay [1] was 66.5% (inactive); in assay [3] (setting [13]), 62%; in assay [3] (setting [14]) it was 35.8%. Further, the differential viability (reversal) in assay [3] (H69AR cells + 2 uM doxorubicin) was -26.2% (inactive). Further, the values for the inhibition in assay [4] and in assay [5] were -1.45% (inactive) and -0.82% (inactive), respectively.
As to `CCc1nnc(NC(=O)c2ccc(S(=O)(=O)N(CC(C)C)CC(C)C)cc2)o1`, the viability is 77% (inactive) in assay [1], 32.9% (active) in [6], 61.4% in assay [3] (setting [13]) and 32.9% in assay [3] (setting [14]). Further, in assay [3] (H69AR cells + 2 uM doxorubicin), the differential viability (reversal) was -28.4% (inactive). The results for the inhibition in [4] and in [5] were 3.9% (inactive) and 0.66% (inactive), respectively.
On to `Cc1cccn2c(=O)c3cc(C(=O)NC4CCCC4)c(=N)n(C4CCCC4)c3nc12`, for which the viability in assay [1] is 107% (inactive); in assay [6], 27.6% (active); in assay [3] (setting [13]), 12.1%; in [3] (setting [14]), 27.6%. The differential viability (reversal) in [3] (H69AR cells + 2 uM doxorubicin) is 15.5% (inactive). Also, the results for the inhibition in assay [4] and in assay [5] were -8.49% (inactive) and 0.81% (inactive), respectively.

By viability is commonly meant a read-out of living cells in per cent, often relative to untreated cells. By inhibition is commonly meant the change of the read-out against control, counted positive when it falls.
